For test [1], the system named is Wnt5a (protein binding on small-molecule microarray). Description: Wnt5a binders on small-molecule microarray, primary screen, biophysical, 635/667 nm fluorescence (AID 1142).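 Further: fluorescence read at 667 nm with signal to noise per printed feature.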 Particulars: 635 nm fluorescence, higher = more signal.
A short description of test [2]: cell viability in Huh7 cells, primary screen, cytotoxicity control for HCV replication inhibitor project, CellTiter-Glo luminescence, basal, 48 h (AID 1143).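 Further: Huh7 hepatoma cells carrying a hepatitis C replication reporter with no stimulus; test concentration not given here.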 The conditions noted are these: Huh7 HCV replicon, higher = more signal, called active from +8 up or from −8 down.
Test [3] can be described thus: P. aeruginosa biofilm formation inhibitors, primary screen, PAO1 strain, BacTiter-Glo luminescence, LB-PBS (AID 1144). Particulars: 12 h, higher = more signal.
Test [4] in a line: CREB reporter modulators without forskolin, primary screen, cell-based, PC12, CRE-LacZ reporter, unstimulated (AID 1145). The conditions noted are these: no forskolin, luminescence, 4.5 h, higher = more signal, called active from +8 up or from −8 down.
The nature of test [5]: CREB reporter modulators under forskolin, primary screen, cell-based, PC12, CRE-LacZ reporter, forskolin-stimulated (AID 1146).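 Further: PC12 cells with 6xCRE LacZ reporter stimulated by forskolin 10 µM; beta-galactosidase reporter signal reflecting CREB driven transcription.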 The conditions noted are these: luminescence, 4.5 h, higher = more signal, called active from +8 up or from −8 down.
In test [6] the target is Streptavidin (Streptomyces avidinii) (UniProt P22629). Briefly: streptavidin binders on small-molecule microarray, primary screen, artefact control for SMM compound annotation, biophysical, 635/667 nm fluorescence (AID 1147).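 Further: signal reflects streptavidin binding to arrayed compounds as a control protein.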 Particulars: streptavidin binding, higher = more signal.
Streptavidin (Streptomyces avidinii), sequence (P22629 whole entry, looked up): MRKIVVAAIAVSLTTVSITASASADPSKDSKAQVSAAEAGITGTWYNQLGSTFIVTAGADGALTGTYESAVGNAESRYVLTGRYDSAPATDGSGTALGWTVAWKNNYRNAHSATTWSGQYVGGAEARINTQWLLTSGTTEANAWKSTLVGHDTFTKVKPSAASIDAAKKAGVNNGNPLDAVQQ
The nature of test [7]: small-molecule binders of probe aInhba, primary screen, biochemical, small-molecule microarray, 635/667 nm fluorescence (AID 1148).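 Further: score merges 667nm spot fluorescence with signal-to-noise for antibody binding to printed compounds.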 The conditions noted are these: higher = more signal.
Test [8] deals with Torsin-1A (Homo sapiens) (UniProt O14656). Description: torsin A binders from cell lysate, primary screen, small-molecule microarray, wild-type, 635/667 nm (AID 1149). The conditions noted are these: COS7 hTOR1A-WT lysate, 635 nm fluorescence, higher = more signal.
Torsin-1A (Homo sapiens), sequence (O14656 whole entry, looked up): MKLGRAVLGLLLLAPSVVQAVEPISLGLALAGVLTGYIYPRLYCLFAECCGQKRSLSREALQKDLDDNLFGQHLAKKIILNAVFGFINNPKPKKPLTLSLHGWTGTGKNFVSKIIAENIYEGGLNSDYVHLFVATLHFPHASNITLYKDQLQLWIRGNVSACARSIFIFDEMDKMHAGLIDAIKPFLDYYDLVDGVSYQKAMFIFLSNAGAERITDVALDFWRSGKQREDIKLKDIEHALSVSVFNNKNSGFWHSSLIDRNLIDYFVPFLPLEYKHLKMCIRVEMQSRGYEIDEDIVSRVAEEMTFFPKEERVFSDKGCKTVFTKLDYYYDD
Test [9] has the same target. Description: small-molecule binders of mutant TOR1A in lysate, primary screen, cell lysate, small-molecule microarray, COS7 lysate, 635/667 nm fluorescence (AID 1150).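 Further: score pools 667 nm emission and signal to noise measuring lysate protein binding.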 The conditions noted are these: COS7 hTOR1A mutant lysate, 635 nm fluorescence, higher = more signal.
In test [10] the test system is Sonic hedgehog protein (Shh). Description: small-molecule binders of Shh protein, primary screen, biochemical, small-molecule microarray, 635/667 nm fluorescence (AID 1151).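 Further: Shh protein binding to compounds spotted on small-molecule microarray slides; score combines spot fluorescence intensity with signal-to-noise across triplicate slides.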 The conditions noted are these: small-molecule microarray binding, 635 nm fluorescence; higher = more signal.
Test [11] in a line: E. coli DRC41 culture turbidity changes, primary screen, E. coli filamentation inducer project, strain DRC41, OD650, 48 h (AID 1152).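 Further: E. coli MC1000 strain DRC41 lacking acrAB efflux pump and sulA.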 The conditions noted are these: E. coli DRC41 (acrAB sulA), higher = more signal, called active from +8 up or from −8 down.
A short description of test [12]: small-molecule binders of probe aLefty1, primary screen, biochemical, small-molecule microarray, 635/667 nm fluorescence (AID 1153).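 Further: score merges spot fluorescence with signal-to-noise ratio from the scanned slide images.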 The conditions noted are these: higher = more signal.
Test [13] is described as follows: PSAC antagonists in infected red cells, primary screen, cell-based, P. falciparum Indochina, OD700, 1 h (AID 1154). Particulars: P. falciparum Indochina infected RBC osmotic lysis, higher = more signal, called active from +8 up or from −8 down.
Test [14] is described as follows: PSAC antagonists in infected red cells, primary screen, cell-based, P. falciparum Indochina, OD700, 2 h (AID 1155).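 Further: lysis reports solute entry through the parasite surface anion channel PSAC; channel blockers reduce lysis of infected cells.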 The conditions noted are these: P. falciparum Indochina infected erythrocytes, osmotic lysis OD700; higher = more signal, called active from +8 up or from −8 down.
Test [15] can be described thus: osmotic lysis modulators in infected erythrocytes, primary screen, PSAC antagonist project, cell-based, P. falciparum Indochina, OD700, 3 h (AID 1156). The conditions noted are these: higher = more signal, called active from +8 up or from −8 down.
A short description of test [16]: PSAC antagonists in infected red cells, primary screen, cell-based, P. falciparum Indochina, OD700, 18 h (AID 1157). Particulars: P. falciparum Indochina infected erythrocytes, osmotic lysis OD700, 18 h; higher = more signal, called active from +8 up or from −8 down.
Test [17] can be described thus: modulators of S6 phosphorylation in cells, primary screen, cell-based, A549, cytoblot, luminescence, serum-stimulated (AID 1158).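 Further: serum-stimulated A549 lung adenocarcinoma cells; signal is phosphorylated S6 detected by cytoblot immunostaining with HRP secondary.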 Particulars: A549 phospho-S6 cytoblot, 5 h, higher = more signal.
Test [18] deals with NADPH oxidase 2 (Homo sapiens) (UniProt P04839). Description: NOX2-dependent H2O2 signal modulators, primary screen, NOX inhibitor project, cell-based, HEK293-NOX2, PMA-stimulated, Amplex Red fluorescence (AID 1159). Further: test concentration not given here. The conditions noted are these: 45 min, higher = more signal, called active from +8 up or from −8 down.
NADPH oxidase 2 (Homo sapiens), sequence (P04839 whole entry, looked up): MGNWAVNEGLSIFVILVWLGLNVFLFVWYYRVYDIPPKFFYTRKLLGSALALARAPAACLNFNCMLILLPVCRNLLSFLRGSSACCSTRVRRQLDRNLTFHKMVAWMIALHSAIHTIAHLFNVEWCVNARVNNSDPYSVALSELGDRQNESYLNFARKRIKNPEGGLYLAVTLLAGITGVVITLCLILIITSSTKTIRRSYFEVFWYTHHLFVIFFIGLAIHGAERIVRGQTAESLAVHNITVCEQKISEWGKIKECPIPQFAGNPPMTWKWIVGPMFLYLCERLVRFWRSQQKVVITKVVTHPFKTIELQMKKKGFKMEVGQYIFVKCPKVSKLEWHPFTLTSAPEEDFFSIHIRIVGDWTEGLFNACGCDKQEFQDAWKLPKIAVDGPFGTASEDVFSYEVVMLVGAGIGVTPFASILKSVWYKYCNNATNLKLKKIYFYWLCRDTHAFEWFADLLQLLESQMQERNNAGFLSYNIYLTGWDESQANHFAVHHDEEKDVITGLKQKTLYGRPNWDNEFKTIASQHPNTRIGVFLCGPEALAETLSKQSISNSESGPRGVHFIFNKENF
Test [19] concerns the target NADPH oxidase 4 (Homo sapiens) (UniProt Q9NPH5). Briefly: NOX4-dependent H2O2 signal modulators, primary screen, NOX inhibitor project, cell-based, HEK293-NOX4, tetracycline-induced, Amplex Red fluorescence (AID 1160). The conditions noted are these: 45 min, higher = more signal, called active from +8 up or from −8 down.
Test [20] has as its target NADPH oxidase 5 (Homo sapiens) (UniProt Q96PH1). Briefly: NOX5-dependent H2O2 signal modulators, primary screen, NOX inhibitor project, cell-based, HEK293-NOX5, Amplex Red fluorescence (AID 1161). Particulars: HEK293-NOX5, ionomycin, 45 min, higher = more signal.

Molecules are shown by their SMILES. Active and inactive are the calls of the source. Unless noted, how the calls were made is not given here.

NADPH oxidase 4 (Homo sapiens), sequence (Q9NPH5 whole entry, looked up): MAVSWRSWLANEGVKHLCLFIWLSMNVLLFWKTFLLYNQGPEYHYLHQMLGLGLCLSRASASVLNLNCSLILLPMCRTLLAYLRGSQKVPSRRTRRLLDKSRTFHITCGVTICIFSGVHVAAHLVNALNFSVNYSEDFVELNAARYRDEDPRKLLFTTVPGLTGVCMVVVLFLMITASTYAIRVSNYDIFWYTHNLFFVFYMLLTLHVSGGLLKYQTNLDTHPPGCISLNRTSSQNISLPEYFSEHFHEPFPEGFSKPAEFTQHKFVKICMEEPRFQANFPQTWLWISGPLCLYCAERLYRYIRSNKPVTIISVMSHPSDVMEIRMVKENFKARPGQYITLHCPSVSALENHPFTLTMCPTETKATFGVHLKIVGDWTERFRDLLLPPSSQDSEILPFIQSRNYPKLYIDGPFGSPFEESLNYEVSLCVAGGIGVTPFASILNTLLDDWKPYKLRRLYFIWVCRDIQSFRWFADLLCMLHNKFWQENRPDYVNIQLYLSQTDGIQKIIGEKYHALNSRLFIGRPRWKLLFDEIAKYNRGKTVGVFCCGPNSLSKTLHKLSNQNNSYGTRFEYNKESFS
NADPH oxidase 5 (Homo sapiens), sequence (Q96PH1 whole entry, looked up): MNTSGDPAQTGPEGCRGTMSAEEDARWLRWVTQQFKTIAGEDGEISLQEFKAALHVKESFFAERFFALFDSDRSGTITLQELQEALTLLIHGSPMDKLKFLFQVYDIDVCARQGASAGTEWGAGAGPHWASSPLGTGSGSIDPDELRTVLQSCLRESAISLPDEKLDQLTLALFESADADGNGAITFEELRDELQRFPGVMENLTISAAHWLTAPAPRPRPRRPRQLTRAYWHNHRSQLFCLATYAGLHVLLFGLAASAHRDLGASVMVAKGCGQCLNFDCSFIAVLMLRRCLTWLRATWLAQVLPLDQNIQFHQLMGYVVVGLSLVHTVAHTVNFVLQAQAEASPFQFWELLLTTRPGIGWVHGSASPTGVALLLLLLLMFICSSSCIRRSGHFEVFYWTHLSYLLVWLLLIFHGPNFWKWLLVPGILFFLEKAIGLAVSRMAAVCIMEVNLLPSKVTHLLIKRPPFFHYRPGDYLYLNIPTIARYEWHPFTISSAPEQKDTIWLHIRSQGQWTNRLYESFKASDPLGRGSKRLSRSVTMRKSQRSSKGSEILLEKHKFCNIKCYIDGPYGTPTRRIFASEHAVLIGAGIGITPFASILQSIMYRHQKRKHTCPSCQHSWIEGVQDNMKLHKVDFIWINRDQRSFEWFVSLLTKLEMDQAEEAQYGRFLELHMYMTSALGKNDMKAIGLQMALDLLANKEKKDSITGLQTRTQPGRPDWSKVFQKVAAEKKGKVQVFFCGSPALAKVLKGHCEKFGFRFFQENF

In the case of `O=C1OCCC=C[C@H]2OC34C=CCN(c5ccc(Cl)cc5)C(=O)[C@H]3N(CCCCCCO)C(=O)[C@@H]4C12` (stereo not given in full), the composite z-score in [1] is -0.365; in test [6], -0.985; in test [7] it was 0.0333; with Torsin-1A (Homo sapiens) [8], 0.132; with Torsin-1A (Homo sapiens) [9] it was -0.175; in test [10] it was -0.341. The composite z-score in [12] is -0.0292. In addition, the z-score is -0.352 (inactive) in test [2]; 0.358 (inactive) in test [3]; 0.0645 (inactive) in test [4]; -1.34 (inactive) in [5]; 1.96 (inactive) in [11]; 0.769 (inactive) in test [13]. In addition, the z-score in test [14] is 0.138 (inactive); in test [15], 1.13 (inactive); in test [16], 0.255 (inactive); in [17], 0.551; in test [18], 1.47 (inactive); in [19], 0.036 (inactive). In addition, in test [20], the z-score was 2.61.
On to `CN1C=C(C(=O)OCCS(C)(=O)=O)C(C(=O)OCCS(C)(=O)=O)=CC(c2ccc(CO)cc2)=CC1c1cccs1` (stereo not given), for which the composite z-score in test [1] turned out to be 0.0466; in test [6], 1.42; in test [7], 0.0659; in the test with Torsin-1A (Homo sapiens) [8], 0.579; with Torsin-1A (Homo sapiens) [9], 0.713; in test [10], 0.929. In [12], this molecule displayed a composite z-score of 0.391. In addition, the z-score is -1.3 (inactive) in test [2]; 0.637 (inactive) in [3]; 2.34 (inactive) in [4]; -1.45 (inactive) in test [5]; 0.248 (inactive) in [11]; 9.6 (active) in [13]. The z-score was 1.64 (inactive) in test [14]; 0.298 (inactive) in [15]; 0.969 (inactive) in test [16]; 0.0225 in test [17]; -0.937 (inactive) in [18]; -0.558 (inactive) in test [19]. The same molecule yielded a z-score in [20] of -1.98.
For `COCCOC(=O)N1C(=O)[C@@]2(c3cc(C#CCNC(N)=O)ccc31)[C@H](c1ccc(O)cc1)N1[C@H](c3ccccc3)[C@H](c3ccccc3)OC(=O)[C@H]1[C@@H]2C(N)=O`, the composite z-score in test [1] was -0.503; in test [6], -1.53; in [7], -0.331; with Torsin-1A (Homo sapiens) [8], -0.57; in the test with Torsin-1A (Homo sapiens) [9] it was -0.934; in [10], -1.56. In [12], the composite z-score was -0.67. Also, the z-score was -0.522 (inactive) in [2]; 0.175 (inactive) in [3]; 0.224 (inactive) in [4]; 0.645 (inactive) in test [5]; 0.847 (inactive) in test [11]; 0.646 (inactive) in [13]. In addition, the z-score was 0.783 (inactive) in [14]; -0.158 (inactive) in test [15]; 0.386 (inactive) in [16]; 0.285 in [17]; 0.37 (inactive) in test [18]; 0.163 (inactive) in test [19]. For the same molecule, in test [20], the z-score amounted to 0.361.
`COc1cc2c(cc1OC)CN(C(=O)[C@@H]1[C@H]3C(=O)O[C@H](c4ccccc4)[C@H](c4ccccc4)N3[C@H](c3ccc(O)cc3)[C@@]13C(=O)Nc1ccc(C#CCCO)cc13)CC2`: the composite z-score in test [1] is 0.527; in test [6], 0.819; in test [7], -0.0493; with Torsin-1A (Homo sapiens) [8], -0.0185; with Torsin-1A (Homo sapiens) [9], 0.45; in [10], 0.655. Further, in test [12], the composite z-score is -0.149. Moreover, the z-score in test [2] was 0.082 (inactive); in [3], -0.403 (inactive); in test [4] it was -0.878 (inactive); in [5], -0.231 (inactive); in test [11], -0.0186 (inactive); in test [13], 0.125 (inactive). The z-score in [14] is 0.448 (inactive); in [15], 1.16 (inactive); in test [16], 0.165 (inactive); in test [17], -0.42; in test [18], 0.777 (inactive); in test [19] it was 0.152 (inactive). In test [20], this molecule yielded a z-score of 0.532.
On to `CC1(C)C(=O)C(c2ccccc2)=C2CN3C(=O)N(CCc4ccccc4)C(=O)C3(Cc3ccc(C(F)(F)F)cc3)C=C21` (stereo not given), for which the composite z-score in test [1] was 0.437; in [6] it was 1.19; in test [7], 0.196; with Torsin-1A (Homo sapiens) [8], -0.102; in the test with Torsin-1A (Homo sapiens) [9], 0.608; in test [10], -1.01. In [12], this molecule registered a composite z-score of 0.349. The z-score in test [2] is -1.29 (inactive); in [3], 0.332 (inactive); in test [4] it was -0.379 (inactive); in [5], 0.866 (inactive); in [11], -2.21 (inactive); in test [13] it was 0.582 (inactive). The z-score in test [14] is 0.316 (inactive); in test [15] it was 0.482 (inactive); in [16], 0.668 (inactive); in test [17], 0.0875; in test [18], -0.462 (inactive); in test [19], -1.68 (inactive). The z-score in test [20] was -0.494.
As to `Cc1nc2cc(Br)ccc2c(=O)n1Cc1cccc(O)c1`, the composite z-score in test [1] is 0.59; in test [6], 0.57; in [7] it was -0.0567; with Torsin-1A (Homo sapiens) [8] it was 0.995; with Torsin-1A (Homo sapiens) [9], 0.407; in test [10] it was 1.29. In test [12], the composite z-score was -0.216. In addition, the z-score in [2] was 0.267 (inactive); in test [3], -0.0703 (inactive); in test [4] it was -1.11 (inactive); in test [5] it was -0.978 (inactive); in [11], 0.685 (inactive); in test [13], 0.73 (inactive). The z-score is 0.368 (inactive) in test [14]; 0.136 (inactive) in [15]; 0.377 (inactive) in test [16]; -0.257 in test [17]; -0.763 (inactive) in test [18]; -0.191 (inactive) in test [19]. The molecule also showed a z-score in test [20] of -0.302.
Regarding `O=C1O[C@H](c2ccccc2)[C@H](c2ccccc2)N2[C@H]1[C@@H](C(=O)O)[C@]1(C(=O)Nc3ccc(C#CC4(O)CCCCCC4)cc31)[C@H]2c1ccc(O)cc1`, the composite z-score in test [1] was -0.243; in test [6], -0.467; in test [7], -0.152; with Torsin-1A (Homo sapiens) [8], -0.449; in the test with Torsin-1A (Homo sapiens) [9], 0.198; in test [10], -0.335. The composite z-score in test [12] is 0.0355. Moreover, the z-score is -3.06 (inactive) in test [2]; -2.13 (inactive) in test [3]; -1.29 (inactive) in test [4]; -1.14 (inactive) in test [5]; 2.05 (inactive) in test [11]; -0.224 (inactive) in test [13]. The z-score is -0.925 (inactive) in test [14]; -2.31 (inactive) in [15]; -1.16 (inactive) in [16]; 1.65 in test [17]; 0.867 (inactive) in [18]; -0.353 (inactive) in test [19]. Moreover, in [20], the z-score is -1.06.
Regarding `C=CCC(OC(C)=O)[C@@H]1[C@@H](N(Cc2ccc(-c3cccc(C(F)(F)F)c3)o2)C(=O)c2ccc(C)cc2)c2cc(OCCCO)ccc2N1C(=O)Cc1ccc(OC)cc1` (stereo not given in full), the composite z-score was 0.058 in [1]; -0.109 in test [6]; -0.128 in test [7]; -0.425 with Torsin-1A (Homo sapiens) [8]; 0.197 in the test with Torsin-1A (Homo sapiens) [9]; 1.53 in test [10]. For the same molecule, the composite z-score in test [12] was determined as 0.0934. Further, the z-score in test [2] is -0.159 (inactive); in [3], -0.853 (inactive); in test [4], -0.477 (inactive); in test [5] it was 0.514 (inactive); in test [11], 2.06 (inactive); in test [13], 2.58 (inactive). The z-score in test [14] is 0.0001 (inactive); in [15], 0.636 (inactive); in test [16], 0.432 (inactive); in [17], 0.194; in test [18], -1.44 (inactive); in test [19] it was 0.641 (inactive). Further, in [20], the z-score was 0.233.
